Calls of active or inactive are those of the source. The calls were made as follows: active = hit-call score of the fitted dose curve at least 0.9, where 1 is the maximum; inactive = score below 0.9.
Key:
Conditions in all cases: mRNA level, 48 h; actives raise or lower the signal
[1] = read-out: Cytochrome P450 (CYP1A2), CYP1A2 (gene 1544); test: LTEA_HepaRG_CYP1A2: Life Technologies and Expression Analysis (LTEA) Assay for Cytochrome P450 (CYP1A2) using HepaRG (AID 2283479)
In short: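 Differentiated human HepaRG cells in serum-free induction medium exposed 48 hours in duplicate to 8 half-log concentrations from 100 uM, 0.5% DMSO. CYP1A2 mRNA quantified by qRT-PCR, normalized to ACTB, GAPDH and POLR2A; bidirectional fitting versus DMSO.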

[2] = read-out: cysteine-aspartic acid protease (CASP8), CASP8 (gene 841); test: LTEA_HepaRG_CASP8: Life Technologies and Expression Analysis (LTEA) Assay for cysteine-aspartic acid protease (CASP8) using HepaRG (AID 2283480)
In short: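 qRT-PCR readout of CASP8 mRNA, normalized to three housekeeping genes, after 48 h chemical exposure of HepaRG cells; 8-point half-log series, top 100 uM, 0.5% DMSO vehicle. Bidirectional curve fitting against DMSO baseline.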

[3] = read-out: Cytochrome P450 (CYP2B6), CYP2B6 (gene 1555); test: LTEA_HepaRG_CYP2B6: Life Technologies and Expression Analysis (LTEA) Assay for Cytochrome P450 (CYP2B6) using HepaRG (AID 2283481)
In short: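 Differentiated human HepaRG cells in serum-free induction medium, dosed in duplicate for 48 h over 8 half-log concentrations topping at 100 uM (0.5% DMSO). CYP2B6 mRNA measured by TaqMan qRT-PCR, normalized to ACTB, GAPDH, POLR2A; bidirectional fit versus DMSO.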

[4] = read-out: Cytochrome P450 2C19 (Homo sapiens) (UniProt P33261); test: LTEA_HepaRG_CYP2C19: Life Technologies and Expression Analysis (LTEA) Assay for CYP2C19 using HepaRG (AID 2283482)
In short: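 Differentiated HepaRG cells in serum-free induction medium exposed 48 h in duplicate, 8 concentrations from 100 uM by half-log steps in 0.5% DMSO. CYP2C19 mRNA measured by TaqMan qRT-PCR, normalized to ACTB, GAPDH, POLR2A. Bidirectional fit versus DMSO.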

CYP2C8 (gene 1558) = test: LTEA_HepaRG_CYP2C8: Life Technologies and Expression Analysis (LTEA) Assay for CYP2C8 using HepaRG (AID 2283483)
In short: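 HepaRG (human liver line), 48 h chemical exposure, 8-pt half-log series from 100 uM, 0.5% DMSO vehicle. Readout: CYP2C8 transcript by qRT-PCR, housekeeping-normalized. Bidirectional fit vs DMSO baseline.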

CYP4A11 (gene 1579) = test: LTEA_HepaRG_CYP4A11: Life Technologies and Expression Analysis (LTEA) Assay for CYP4A11 using HepaRG (AID 2283486)
In short: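 Differentiated HepaRG cells, 48 h after plating, exposed in duplicate for 48 h to 8 half-log concentrations up to 100 uM in 0.5% DMSO in serum-free induction medium. CYP4A11 mRNA measured by TaqMan qRT-PCR, normalized to ACTB, GAPDH and POLR2A.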

[5] = read-out: DNA damage-inducible transcript 3 (DDIT3), DDIT3 (gene 1649); test: LTEA_HepaRG_DDIT3: Life Technologies and Expression Analysis (LTEA) Assay for DNA damage-inducible transcript 3 (DDIT3) using HepaRG (AID 2283488)
In short: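 Cells are human HepaRG liver cells treated for 48 h with eight half-log concentrations up to 100 uM in 0.5% DMSO. Transcript levels come from qRT-PCR normalized to three housekeeping genes, with activity fitted in both directions relative to vehicle.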

[6] = read-out: Pro-epidermal growth factor (Homo sapiens) (UniProt P01133); test: LTEA_HepaRG_EGF: Life Technologies and Expression Analysis (LTEA) Assay for Epidermal growth factor (EGF) using HepaRG (AID 2283489)
In short: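 HepaRG cells (~100,000/well, 48 h pre-culture) exposed in duplicate for 48 h in serum-free induction medium to 8 half-log concentrations up to 100 uM in 0.5% DMSO. EGF mRNA by qRT-PCR, normalized to ACTB/GAPDH/POLR2A; bidirectional fit versus DMSO.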

[7] = read-out: Early growth response protein 1 (EGR1) transcription factor, EGR1 (gene 1958); test: LTEA_HepaRG_EGR1: Life Technologies and Expression Analysis (LTEA) Assay for Early growth response protein 1 (EGR1) transcription factor using HepaRG (AID 2283490)
In short: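 HepaRG, 48 h exposure, 8-pt half-log series from 100 uM, 0.5% DMSO vehicle; EGR1 transcript by TaqMan qRT-PCR (Fluidigm array), housekeeping-normalized; bidirectional fit relative to DMSO baseline.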

[8] = read-out: Ezrin (EZR), EZR (gene 7430); test: LTEA_HepaRG_EZR: Life Technologies and Expression Analysis (LTEA) Assay for Ezrin (EZR) using HepaRG (AID 2283491)
In short: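 Gain or loss of EZR mRNA is scored relative to 0.5% DMSO in human HepaRG cultures treated 48 h with test chemicals in duplicate, eight half-log concentrations from 100 uM.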

CYP3A5 (gene 1577) = test: LTEA_HepaRG_CYP3A5: Life Technologies and Expression Analysis (LTEA) Assay for CYP3A5 using HepaRG (AID 2283493)
In short: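 Human HepaRG hepatic cells receive 48 h chemical treatment at eight concentrations (half-log steps from 100 uM) in 0.5% DMSO. Expression of CYP3A5 is quantified by Fluidigm qRT-PCR and normalized to three reference genes.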

[9] = read-out: Fatty Acid-Binding Protein 1 (FABP1), FABP1 (gene 2168); test: LTEA_HepaRG_FABP1: Life Technologies and Expression Analysis (LTEA) Assay for Fatty Acid-Binding Protein 1 (FABP1) using HepaRG (AID 2283494)
In short: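 qRT-PCR readout of FABP1 transcript (normalized to three housekeeping genes) after 48 h chemical exposure of HepaRG cells; eight concentrations, half-log steps, max 100 uM, 0.5% DMSO vehicle; gain or loss fitted relative to DMSO baseline.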

[10] = read-out: Cytochrome P450 4A22 (Homo sapiens) (UniProt Q5TCH4); test: LTEA_HepaRG_CYP4A22: Life Technologies and Expression Analysis (LTEA) Assay for Cytochrome P450 4A22 (CYP4A22) using HepaRG (AID 2283495)
In short: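 Differentiated HepaRG cells in serum-free induction medium exposed 48 h in duplicate to eight half-log concentrations up to 100 uM in 0.5% DMSO. CYP4A22 mRNA quantified by TaqMan qRT-PCR, normalized to ACTB, GAPDH and POLR2A; bidirectional fit versus DMSO.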

[11] = read-out: Cytochrome P450 7A1 (Homo sapiens) (UniProt P22680); test: LTEA_HepaRG_CYP7A1: Life Technologies and Expression Analysis (LTEA) Assay for Cytochrome P450 7A1 (CYP7A1) using HepaRG (AID 2283496)
In short: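 HepaRG, 48 h exposure, 8-pt half-log series from 100 uM, 0.5% DMSO vehicle, duplicates. Readout: TaqMan qRT-PCR mRNA vs three housekeeping genes; bidirectional curve fit against DMSO baseline.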

[12] = read-out: Glutathione S-Transferase (GSTA2), GSTA2 (gene 2939); test: LTEA_HepaRG_GSTA2: Life Technologies and Expression Analysis (LTEA) Assay for Glutathione S-Transferase (GSTA2) using HepaRG (AID 2283497)
In short: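 qRT-PCR readout of GSTA2 transcript, normalized to three housekeeping genes, fitted bidirectionally against 0.5% DMSO baseline. Differentiated HepaRG cells received compound for 48 h at 8 concentrations (top 100 uM, half-log steps).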

[13] = read-out: Glutamate-cysteine ligase catalytic (GCLC), GCLC (gene 2729); test: LTEA_HepaRG_GCLC: Life Technologies and Expression Analysis (LTEA) Assay for Glutamate-cysteine ligase catalytic (GCLC) using HepaRG (AID 2283498)
In short: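 HepaRG, 48 h exposure, 8-pt half-log series from 100 uM, 0.5% DMSO vehicle; TaqMan qRT-PCR for GCLC mRNA, housekeeping-normalized; bidirectional curve fit vs DMSO baseline.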

[14] = read-out: Cytochrome P450 3A4 (Homo sapiens) (UniProt P08684); test: LTEA_HepaRG_CYP3A4: Life Technologies and Expression Analysis (LTEA) Assay for CYP3A4 using HepaRG (AID 2283487)
In short: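 In a human hepatic line (HepaRG), duplicate wells were treated 48 h with up to 100 uM chemical in half-log dilutions. Endpoint: CYP3A4 mRNA induction or loss relative to 0.5% DMSO vehicle, by qRT-PCR.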

CYP2E1 (gene 1571) = test: LTEA_HepaRG_CYP2E1: Life Technologies and Expression Analysis (LTEA) Assay for CYP2E1 using HepaRG (AID 2283485)
In short: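 Readout is qRT-PCR of CYP2E1 mRNA, normalized to three housekeeping genes and fitted bidirectionally against 0.5% DMSO. HepaRG cells were dosed 48 h at eight concentrations, highest 100 uM with half-log dilutions.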

Measured: AC50

Sequence of Cytochrome P450 2C19 (Homo sapiens) (P33261 whole entry, looked up): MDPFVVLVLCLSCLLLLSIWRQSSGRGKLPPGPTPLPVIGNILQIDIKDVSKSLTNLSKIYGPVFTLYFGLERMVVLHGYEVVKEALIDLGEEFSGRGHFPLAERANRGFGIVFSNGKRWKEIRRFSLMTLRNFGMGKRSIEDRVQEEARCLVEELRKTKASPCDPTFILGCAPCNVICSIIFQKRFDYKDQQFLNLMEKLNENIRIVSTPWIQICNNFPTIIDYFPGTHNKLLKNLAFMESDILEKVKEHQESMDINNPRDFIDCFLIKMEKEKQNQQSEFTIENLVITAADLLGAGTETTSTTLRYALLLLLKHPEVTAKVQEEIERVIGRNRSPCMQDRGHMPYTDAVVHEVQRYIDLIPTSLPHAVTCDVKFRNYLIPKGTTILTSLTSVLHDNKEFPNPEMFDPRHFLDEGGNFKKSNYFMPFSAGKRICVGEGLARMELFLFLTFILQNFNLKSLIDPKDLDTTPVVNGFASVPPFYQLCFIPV
Sequence of Cytochrome P450 3A4 (Homo sapiens) (P08684 whole entry, looked up): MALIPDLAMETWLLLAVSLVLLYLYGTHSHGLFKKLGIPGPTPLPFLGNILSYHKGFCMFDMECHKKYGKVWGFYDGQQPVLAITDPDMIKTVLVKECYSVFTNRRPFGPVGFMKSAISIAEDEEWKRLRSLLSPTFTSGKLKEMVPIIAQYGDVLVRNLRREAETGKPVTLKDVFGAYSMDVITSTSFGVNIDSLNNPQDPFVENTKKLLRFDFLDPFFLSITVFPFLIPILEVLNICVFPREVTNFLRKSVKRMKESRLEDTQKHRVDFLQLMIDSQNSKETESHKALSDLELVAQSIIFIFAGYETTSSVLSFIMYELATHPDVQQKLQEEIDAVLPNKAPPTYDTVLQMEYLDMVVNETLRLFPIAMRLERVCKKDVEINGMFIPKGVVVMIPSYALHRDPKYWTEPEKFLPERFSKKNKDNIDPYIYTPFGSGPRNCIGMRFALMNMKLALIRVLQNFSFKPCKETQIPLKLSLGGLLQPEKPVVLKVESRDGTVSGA

Cc1[nH]cnc1C[C@H]1CCc2c(C)c3ccccc3n2C1=O
active: [1] 5.56 µM | [2] 66.7 µM | [3] 29 µM | [4] 30.6 µM | CYP2C8 (gene 1558) 22.9 µM | CYP4A11 (gene 1579) 13.2 µM | [5] 27.4 µM | [7] 70.2 µM | [8] 11.8 µM | [9] 17.1 µM | [10] 18.9 µM | [11] 22.6 µM | [12] 30.5 µM | [13] 29.7 µM
inactive: [6] | CYP3A5 (gene 1577)

CC(=O)c1ccc2c(c1)[C@H](NC(=O)c1ccc(F)cc1)[C@@H](O)C(C)(C)O2
active: [3] 68.4 µM | [4] 16.3 µM | [14] 18 µM
not listed: [9] | CYP2E1 (gene 1571)
inactive: all other assays above

CC(C)=CCC/C(C)=C/CO
inactive: [2] | [5] | [6] | [7] | [8] | [12] | [13]

Cc1ccc(C)c(O)c1
active: [1] 51.2 µM | [3] 51.2 µM
not listed: [6]
inactive: all other assays above

From PubChem BioAssay (EPA / NIEHS)
